For three molecules, outcome and AC50 results are on record in PubChem BioAssay (EPA / NIEHS).

Experiment [1] is described as follows: TOX21_p53_BLA_p2_viability: Viability Assessment in the Tox21 HCT-116 p53 Agonism Beta-lactamase Assay, Phase 2 (AID 2283591).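 Further: compound exposure lasted 16 h at 37 °C; actives lower the ATP signal meaning cytotoxicity.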 Put shortly: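 HCT-116 p53-bla cells (4000/well) rested 5 h at 37C, then received compounds in DMSO (217-fold dilution) for 16 h at 37C, 5% CO2. After the CCF4 read, CellTiter-Glo was added; ATP luminescence was read after 30 min at room temperature.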

Experiment [2] deals with Cellular tumor antigen p53 (Homo sapiens) (UniProt P04637). Description: TOX21_p53_BLA_p2_ratio: Tox21 HCT-116 p53 Agonism Beta-lactamase Assay, Ratio, Phase 2 (AID 2283592). Put shortly:
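Plated HCT116 p53-bla cells (4000/well) received compound after 5 h, then 16 h at 37C/5% CO2. CCF4-AM added, 2 h RT. Ratio of 460 to 530 nm emission taken as the p53 reporter signal.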

Experiment [3] shares this target. Description: TOX21_p53_BLA_p3_ratio: Tox21 HCT-116 p53 Agonism Beta-lactamase Assay, Ratio, Phase 3 (AID 2283596). Put shortly: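 Cells were seeded at 4000/well, rested 5 h at 37C, then dosed with DMSO compound solutions (217-fold dilution) for 16 h. CCF4-AM substrate was loaded for 2 h at room temperature, and the 460/530 nm emission ratio was fitted for gain of signal versus DMSO.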

The nature of experiment [4]: TOX21_p53_BLA_p4_viability: Viability Assessment in the Tox21 HCT-116 p53 Agonism Beta-lactamase Assay, Phase 4 (AID 2283597).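 Further: hits lower the luminescence signal meaning cytotoxicity.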 A digest of the protocol:
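Readout: ATP luminescence (CellTiter-Glo), measured 30 min after reagent addition at RT. The reagent followed a 2 h CCF4-AM incubation, and the cells had been exposed to compound for 16 h at 37C.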

A short description of experiment [5]: TOX21_p53_BLA_p5_viability: Viability Assessment in the Tox21 HCT-116 p53 Agonism Beta-lactamase Assay, Phase 5 (AID 2283600). Put shortly:
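Workflow: seed 4000 cells per well, wait 5 h, add compounds (DMSO, 217-fold dilution), incubate 16 h, load CCF4-AM 2 h, add CellTiter-Glo, read luminescence after 30 min.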

In experiment [6] the target is Cellular tumor antigen p53 (Homo sapiens) (UniProt P04637). As to the kind of experiment: TOX21_p53_BLA_p5_ratio: Tox21 HCT-116 p53 Agonism Beta-lactamase Assay, Ratio, Phase 5 (AID 2283599). Put shortly:
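HCT-116 cells carrying a p53-inducible beta-lactamase reporter were seeded at 4000 cells/well and dosed after 5 h with compound in DMSO (217-fold dilution). After 16 h at 37C, CCF4-AM substrate was added for 2 h, and the 460/530 nm emission ratio was scored as gain-of-signal versus DMSO.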

Experiment [7] shares this target. As to the kind of experiment: TOX21_p53_BLA_p4_ratio: Tox21 HCT-116 p53 Agonism Beta-lactamase Assay, Ratio, Phase 4 (AID 2283601). Put shortly:
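HCT116 cells carrying an inducible beta-lactamase reporter were plated at 4000 cells/well, rested 5 h, then exposed to compounds in DMSO (217-fold dilution) for 16 h at 37C. CCF4-AM substrate was loaded 2 h at room temperature; 460/530 nm emission ratio scored gain-of-signal versus DMSO.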

A short description of experiment [8]: CCTE_Shafer_MEA_dev_firing_rate_mean: CCTE's Neural Network Formation Assay for Mean Firing Rate, Shafer Lab (AID 2284031; active means hit-call score of the fitted dose curve at least 0.9, where 1 is the maximum; inactive means score below 0.9). Put shortly: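 Extracellular spike frequency, AUC over DIV 5–12 recordings, in rat cortical neuron MEA cultures dosed from plating; loss direction vs DMSO.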
A short description of experiment [9]: CCTE_Shafer_MEA_dev_per_burst_spike_percent: CCTE's Neural Network Formation Assay for Percent of Spikes in a Burst, Shafer Lab (AID 2284032; active means hit-call score of the fitted dose curve at least 0.9, where 1 is the maximum; inactive means score below 0.9). Put shortly:
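Value is trapezoidal AUC over recordings on days 5, 7, 9 and 12 of the well-mean fraction of spikes falling in single-electrode bursts; rat cortical cultures exposed continuously from plating, treatment renewed DIV 5 and 9, fitted downward against DMSO.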

Experiment [10] is described as follows: CCTE_Shafer_MEA_dev_burst_rate: CCTE's Neural Network Formation Assay for Burst Rate, Shafer Lab (AID 2284042; active means hit-call score of the fitted dose curve at least 0.9, where 1 is the maximum; inactive means score below 0.9). A digest of the protocol: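 Exposure ran continuously over 12 days of network development in rat cortical cultures, with compound refreshed during full media changes on DIV 5 and 9. Single-electrode bursts per recording time, well-mean over active electrodes, trapezoidal AUC across days 5–12, fitted downward relative to DMSO.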

Experiment [11] is described as follows: CCTE_Shafer_MEA_dev_bursting_electrodes_number: CCTE's Neural Network Formation Assay for Number of Bursting Electrodes, Shafer Lab (AID 2284043). Put shortly: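 Counted: electrodes with burst rate ≥1 per 2 min in each well. Cells: primary rat cortex, 1.5 x 10^5/well, on 16-electrode MEA wells. Exposure: DIV 0–12, compound renewed DIV 5 and 9. Recording days 5, 7, 9, 12; AUC vs DMSO baseline.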

Experiment [12] in a line: CCTE_Shafer_MEA_dev_per_burst_interspike_interval: CCTE's Neural Network Formation Assay for Burst Interspike Interval, Shafer Lab (AID 2284044; active means hit-call score of the fitted dose curve at least 0.9, where 1 is the maximum; inactive means score below 0.9). Put shortly:
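Neurons from rat cortex plated onto PEI-coated MEA wells with laminin […] at 1.5 x 10^5 cells/well, then treated from day 0. Media and compound fully replaced on DIV 5 and 9. Extracellular spontaneous firing recorded four times; interspike interval per burst summarised as AUC.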

A short description of experiment [13]: CCTE_Shafer_MEA_dev_burst_duration_mean: CCTE's Neural Network Formation Assay for Mean Burst Duration, Shafer Lab (AID 2284045; active means hit-call score of the fitted dose curve at least 0.9, where 1 is the maximum; inactive means score below 0.9). A digest of the protocol: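 Network-formation assay in primary rat cortical neurons; treatment spans twelve days of development. Mean burst duration per well is integrated by trapezoidal AUC and fitted in the loss-of-signal direction against DMSO baseline.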

Experiment [14] in a line: CCTE_Shafer_MEA_dev_interburst_interval_mean: CCTE's Neural Network Formation Assay for Mean Interburst Interval, Shafer Lab (AID 2284046; active means hit-call score of the fitted dose curve at least 0.9, where 1 is the maximum; inactive means score below 0.9;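 further: well-mean interburst interval of bursting electrodes as AUC over four recording days; curve fitted for decrease in interburst interval relative to DMSO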). Put shortly:
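Primary rat cortical neurons on PEI-coated 48-well MEA plates (laminin added with cells at plating) (16 electrodes/well), exposed from plating day 0 with renewal at DIV 5 and 9. Mean inter-burst interval averaged over bursting electrodes, AUC across days 5, 7, 9, 12; DMSO baseline.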

The nature of experiment [15]: CCTE_Shafer_MEA_dev_inter_network_spike_interval_mean: CCTE's Neural Network Formation Assay for Mean Inter-network Spike Interval, Shafer Lab (AID 2284047; active means hit-call score of the fitted dose curve at least 0.9, where 1 is the maximum; inactive means score below 0.9). A digest of the protocol: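 Mean time between consecutive network-spike peaks, recorded extracellularly (adaptive spike detection) on DIV 5, 7, 9 and 12, summarized as trapezoidal AUC. Rat cortical cultures on MEAs dosed continuously days 0–12, re-dosed at feeds; loss-of-signal fit relative to DMSO.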

Experiment [16] is described as follows: CCTE_Shafer_MEA_dev_network_spike_number: CCTE's Neural Network Formation Assay for Number of Network Spikes, Shafer Lab (AID 2284048; active means hit-call score of the fitted dose curve at least 0.9, where 1 is the maximum; inactive means score below 0.9;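 further: synchronized bursts across electrodes counted on days 5 7 9 12 and integrated as AUC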). A digest of the protocol: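 Extracellular recordings from 16-electrode wells track network formation in rat cortical cultures under continuous treatment from plating. The endpoint is network spike number, expressed as AUC across DIV 5–12 relative to DMSO vehicle.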

Experiment [17] is described as follows: CCTE_Shafer_MEA_dev_network_spike_peak: CCTE's Neural Network Formation Assay for Mean Number of Electrodes in Network Spike, Shafer Lab (AID 2284049; active means hit-call score of the fitted dose curve at least 0.9, where 1 is the maximum; inactive means score below 0.9). Put shortly:
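Continuous 12-day exposure of rat cortical cultures, starting at plating, on MEA plates. Endpoint: electrodes participating in network-spike peaks, AUC across DIV 5–12, DMSO as negative control.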

A short description of experiment [18]: CCTE_Shafer_MEA_dev_network_spike_duration_std: CCTE's Neural Network Formation Assay for Standard Deviation of Network Spike Duration, Shafer Lab (AID 2284052; active means hit-call score of the fitted dose curve at least 0.9, where 1 is the maximum; inactive means score below 0.9;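 further: hits are decreases in network spike duration SD versus DMSO vehicle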). Put shortly: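 Network spike duration variability was collapsed across recordings on days 5, 7, 9 and 12 by trapezoidal area-under-curve and fitted downward against DMSO. Cultures were rat cortical neurons on PEI-coated MEA plates, dosed continuously from plating, refed with compound DIV 5/9.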

Experiment [19] in a line: CCTE_Shafer_MEA_dev_per_network_spike_spike_number_mean: CCTE's Neural Network Formation Assay for Mean Number of Spikes in a Network Spike, Shafer Lab (AID 2284053; active means hit-call score of the fitted dose curve at least 0.9, where 1 is the maximum; inactive means score below 0.9). A digest of the protocol:
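Mean spike count within each network spike, taken in a 0.05 s window at its peak, was recorded on days 5, 7, 9 and 12 and integrated as trapezoidal area under the curve. Rat cortical cultures on MEA plates received continuous compound from day 0, refreshed at medium changes on DIV 5 and 9.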

Experiment [20] in a line: CCTE_Shafer_MEA_dev_per_network_spike_spike_percent: CCTE's Neural Network Formation Assay for Percent of Spikes in a Network Spike, Shafer Lab (AID 2284054; active means hit-call score of the fitted dose curve at least 0.9, where 1 is the maximum; inactive means score below 0.9). A digest of the protocol: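 Developing networks of rat cortical neurons are dosed at day 0 and recorded extracellularly four times up to day 12. The endpoint is the area under the curve of percent spikes in network spikes, fitted in the negative direction relative to DMSO.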

Experiment [21] is described as follows: CCTE_Shafer_MEA_dev_mutual_information_norm: CCTE's Neural Network Formation Assay for Mutual Information Normalization, Shafer Lab (AID 2284091; active means hit-call score of the fitted dose curve at least 0.9, where 1 is the maximum; inactive means score below 0.9). Put shortly:
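Exposure of primary rat cortical neurons began at plating and ran to DIV 12, with full media and treatment renewal after DIV 5 and 9 recordings. Mutual information AUC (DIV 5–12) was analysed for loss versus DMSO.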

Results filed as inconclusive are left out. The source made the active and inactive calls. How the source made its calls, unless noted: active means hit-call score of the fitted dose curve at least 0.9, where 1 is the maximum; inconclusive means response in the unintended direction; inactive means score below 0.9.

Chain of Cellular tumor antigen p53 (Homo sapiens) (P04637 whole entry, looked up): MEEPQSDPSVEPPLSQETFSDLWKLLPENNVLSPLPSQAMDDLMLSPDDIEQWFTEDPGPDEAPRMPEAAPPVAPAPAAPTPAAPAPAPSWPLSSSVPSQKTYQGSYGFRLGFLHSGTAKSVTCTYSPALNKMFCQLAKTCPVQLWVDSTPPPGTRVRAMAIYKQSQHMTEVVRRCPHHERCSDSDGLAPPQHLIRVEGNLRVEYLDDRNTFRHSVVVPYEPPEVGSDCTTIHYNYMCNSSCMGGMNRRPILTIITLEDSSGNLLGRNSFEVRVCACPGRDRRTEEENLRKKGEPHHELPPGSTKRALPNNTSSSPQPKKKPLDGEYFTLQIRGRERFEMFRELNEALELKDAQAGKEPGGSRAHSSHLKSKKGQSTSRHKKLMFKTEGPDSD

Take `Nc1ccc(S(=O)(=O)NCc2ccccc2)cc1`: the molecule was called inactive in experiment [1], in experiment [2], in experiment [3], in experiment [4] and in experiment [5].
Take `CCOc1cc(OCC)c(C(C)=O)cc1OCC`: the outcome in experiment [1], in experiment [2], in experiment [3], in experiment [4] and in experiment [5] was inactive.
The AC50 is the midpoint of the concentration-response curve, whichever way the signal moves. For `c1cc2ccc3ccc4ccc5cccc6c(c1)c2c3c4c56`, the call in experiment [1], in experiment [3], in experiment [4], in [5], in experiment [7] and in [8] was inactive. The molecule was called inactive in experiment [9], in [10], in experiment [11], in [12], in experiment [13] and in [14]. Also, the molecule was called inactive in experiment [15], in experiment [16], in experiment [17], in experiment [18], in experiment [19] and in [20]. The molecule was called inactive in experiment [21]. Moreover, the AC50 in experiment [2] is 1.94 µM (active); in experiment [6] it was 2.79 µM (active).
